Values without a mark were called inactive. For some assays here: Measured potencies and affinities stand elsewhere. Activity calls are given as the source filed them. Unless noted, how the calls were made is not given here.
Key:
[1] = antimalarial activity against Dd2 strain (AID 2302;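 active means growth inhibition above 50% at the single 2 µM test dose, taken to imply half-maximal potency below 2 µM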;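 further: 0% = DMSO untreated growth and 100% = chloroquine plus artemisinin killed control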); settings: P. falciparum Dd2 in RBCs, LDH growth readout, 72 h; at 2 µM; stronger effect = higher value
[2] = human hepatoma cell viability loss – ATP luminescence, cytotoxicity control for P. falciparum antimalarial project, primary screen (AID 2303;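 active means inhibition above 50%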;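 further: 0% = DMSO wells and 100% = digitonin-killed cells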); settings: HepG2 viability, 24-48 h, at 10 µM, stronger effect = higher value
[3] = target: L-lactate dehydrogenase (Plasmodium falciparum (isolate CDC / Honduras)) (UniProt Q27743); test: PfLDH activity inhibition – cell lysate, 3D7 strain, counter-screen for P. falciparum growth inhibition project (AID 2304);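 further: 0% = vehicle and 100% = reference inhibitor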; settings: P. falciparum 3D7 crude extract, LDH APAD/NBT absorbance; at 2 µM; stronger effect = higher value
Chain of L-lactate dehydrogenase (Plasmodium falciparum (isolate CDC / Honduras)) (Q27743 whole entry, looked up): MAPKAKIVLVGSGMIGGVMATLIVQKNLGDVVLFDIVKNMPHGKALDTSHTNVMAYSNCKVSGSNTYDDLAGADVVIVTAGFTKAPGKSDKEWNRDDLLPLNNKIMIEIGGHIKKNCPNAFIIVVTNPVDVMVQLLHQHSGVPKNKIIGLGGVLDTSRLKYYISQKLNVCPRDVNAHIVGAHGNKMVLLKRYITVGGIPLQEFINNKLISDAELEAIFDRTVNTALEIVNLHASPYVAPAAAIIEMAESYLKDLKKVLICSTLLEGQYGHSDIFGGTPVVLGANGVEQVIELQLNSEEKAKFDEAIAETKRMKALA

[4] = inhibition of 3D7 malaria parasite growth – strain 3D7 (AID 2306);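 further: 0% = DMSO wells and 100% = chloroquine plus artemisinin control wells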; settings: P. falciparum 3D7 erythrocytic growth, LDH absorbance, 72 h; at 2 µM; stronger effect = higher value
[5] = target: Calcium-dependent protein kinase 1 (Plasmodium falciparum (isolate 3D7)) (UniProt P62344); test: PfCDPK1 kinase inhibitors, biochemical, TCAMS library (AID 1159585; cut-off not given, nearly all actives have IC50 up to about 0.98 µM;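 further: inhibitors leave more ATP so luminescence rises with inhibition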); settings: recombinant PfCDPK1, Kinase-Glo ATP depletion luminescence
Chain of Calcium-dependent protein kinase 1 (Plasmodium falciparum (isolate 3D7)) (P62344 whole entry, looked up): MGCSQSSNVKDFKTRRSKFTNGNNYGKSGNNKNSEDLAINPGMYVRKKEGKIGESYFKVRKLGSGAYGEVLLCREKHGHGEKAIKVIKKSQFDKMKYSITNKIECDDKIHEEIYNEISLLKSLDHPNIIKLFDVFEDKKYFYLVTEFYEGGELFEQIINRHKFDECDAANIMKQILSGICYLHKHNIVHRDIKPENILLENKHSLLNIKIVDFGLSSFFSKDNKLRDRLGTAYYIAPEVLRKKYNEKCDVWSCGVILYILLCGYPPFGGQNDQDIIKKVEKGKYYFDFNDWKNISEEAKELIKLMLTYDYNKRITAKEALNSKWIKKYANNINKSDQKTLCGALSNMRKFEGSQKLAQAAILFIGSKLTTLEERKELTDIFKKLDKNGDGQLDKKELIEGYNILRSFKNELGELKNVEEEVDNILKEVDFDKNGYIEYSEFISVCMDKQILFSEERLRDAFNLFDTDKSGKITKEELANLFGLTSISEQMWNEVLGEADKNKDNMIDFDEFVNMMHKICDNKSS

[6] = target: Plasmodium falciparum protein kinase 6 (PK6, PF3D7_1337100) (UniProt Q8IDW1); test: PfPK6 kinase inhibitors, biochemical, TCAMS library (AID 1159586); settings: recombinant PfPK6, Kinase-Glo ATP depletion luminescence
Chain of Plasmodium falciparum protein kinase 6 (PK6, PF3D7_1337100) (Q8IDW1 1-305): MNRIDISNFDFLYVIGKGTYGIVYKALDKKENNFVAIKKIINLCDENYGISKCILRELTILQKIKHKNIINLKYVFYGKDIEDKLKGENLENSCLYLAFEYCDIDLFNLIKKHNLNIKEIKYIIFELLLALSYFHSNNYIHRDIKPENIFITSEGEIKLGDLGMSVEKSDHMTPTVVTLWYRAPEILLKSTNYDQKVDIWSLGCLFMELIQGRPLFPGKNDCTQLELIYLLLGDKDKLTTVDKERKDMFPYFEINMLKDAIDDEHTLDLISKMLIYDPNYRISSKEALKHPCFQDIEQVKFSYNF

[7] = target: Protein kinase 7 (PK7), Plasmodium falciparum 3D7 (PF3D7_0213400) (UniProt Q7YTF7); test: inhibition of Plasmodium PK7 catalytic activity – biochemical, TCAMS antimalarial set, Kinase-Glo luminescence (AID 1159587); settings: recombinant PfPK7, Kinase-Glo ATP depletion luminescence
Chain of Protein kinase 7 (PK7), Plasmodium falciparum 3D7 (PF3D7_0213400) (Q7YTF7 1-343): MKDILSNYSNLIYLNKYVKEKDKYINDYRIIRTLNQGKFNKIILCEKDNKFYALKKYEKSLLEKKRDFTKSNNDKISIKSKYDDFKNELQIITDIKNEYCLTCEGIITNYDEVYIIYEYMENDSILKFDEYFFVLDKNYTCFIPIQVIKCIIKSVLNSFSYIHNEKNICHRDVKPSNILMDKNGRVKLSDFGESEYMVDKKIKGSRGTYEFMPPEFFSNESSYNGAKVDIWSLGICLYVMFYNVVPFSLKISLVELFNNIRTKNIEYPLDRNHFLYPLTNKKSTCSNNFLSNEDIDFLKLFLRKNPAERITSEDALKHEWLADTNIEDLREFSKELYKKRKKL

[8] = target: Calcium-dependent protein kinase 4 (Plasmodium falciparum (isolate 3D7)) (UniProt Q8IBS5); test: PfCDPK4 kinase inhibitors, biochemical, TCAMS library (AID 1159588; cut-off not given, nearly all actives have IC50 up to about 0.91 µM); settings: recombinant PfCDPK4, Kinase-Glo ATP depletion luminescence
Chain of Calcium-dependent protein kinase 4 (Plasmodium falciparum (isolate 3D7)) (Q8IBS5 whole entry, looked up): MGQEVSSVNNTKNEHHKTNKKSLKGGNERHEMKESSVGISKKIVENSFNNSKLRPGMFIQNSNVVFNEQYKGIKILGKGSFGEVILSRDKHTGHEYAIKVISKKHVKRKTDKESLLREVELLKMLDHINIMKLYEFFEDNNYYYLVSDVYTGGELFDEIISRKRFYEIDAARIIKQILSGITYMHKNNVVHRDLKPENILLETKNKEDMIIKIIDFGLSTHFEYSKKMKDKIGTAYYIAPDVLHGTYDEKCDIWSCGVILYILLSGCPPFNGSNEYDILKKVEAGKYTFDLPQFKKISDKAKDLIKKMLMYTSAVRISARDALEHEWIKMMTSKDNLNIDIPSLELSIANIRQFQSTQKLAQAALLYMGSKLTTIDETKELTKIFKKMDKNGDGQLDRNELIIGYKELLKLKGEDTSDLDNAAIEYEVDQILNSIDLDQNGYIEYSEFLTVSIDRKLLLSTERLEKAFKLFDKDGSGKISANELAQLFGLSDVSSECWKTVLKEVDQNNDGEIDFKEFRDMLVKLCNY

SMILES | growth inhibition [1] | inhibition [2] | inhibition [3] [%] | growth inhibition [4] | outcome [5] | outcome [6] | outcome [7] | outcome [8]
CCOc1ncccc1CN1CCC(N2CCc3cc(NC(=O)c4cc(C)on4)ccc32)C1 (stereo unspecified) | 96% (active) | -3% | -1 | 89% (active) | inactive | inactive | inactive | inactive
Cc1cnc(CCNC(=O)c2cc(-c3ccc(Cl)cc3)cs2)[nH]1 | 7% | 12% | 4 | 101% (active) | inactive | inactive | inactive | inactive
N#Cc1cccc(COC(=O)C2=C(COc3ccccc3Cl)NC(=O)NC2c2c[nH]c3cnccc23)c1 (stereo unspecified) | -3% | 0% | -1 | 99% (active) | inactive | inactive | inactive | inactive
COc1cc(C=NNc2cc(C)nc3ccccc23)cc(OC)c1OC | 95% (active) | 5% | -1 | 102% (active) | inactive | inactive | inactive | inactive
Cc1c(-c2cccc(NC(=O)C(C)(C)Oc3ccc(Cl)cc3)c2)nc2ncccn12 | 95% (active) | 0% | -3 | 98% (active) | inactive | inactive | inactive | inactive
COc1ccc(C(=O)N[C@@H](CC(C)C)C(=O)NC2CC[C@@H](C)N(C(=O)Nc3ccc(Cl)cc3)CC2=O)cc1OCCN1CCOCC1 (stereo partly specified) | 91% (active) | 5% | 5 | 96% (active) | inactive | inactive | inactive | inactive
C/C=C/C=C/C1=NCCc2cc(OCCC)ccc21 | 40% | -1% | -4 | 87% (active) | inactive | inactive | inactive | inactive
Cc1ccc(C)c(NC(=O)NC2CCN(c3ccnc(Nc4ccc(F)cc4)n3)C2)c1 (stereo unspecified) | 74% (active) | -2% | -3 | 100% (active) | inactive | inactive | inactive | inactive
CN(C)C1CCN(Cc2ccc(N3CCN(Cc4cccc5[nH]ccc45)CC3)nc2)CC1 | 17% | 11% | -2 | 80% (active) | inactive | inactive | inactive | inactive
NCCCCc1c(-c2ccc(Cl)c(Cl)c2)[nH]c2ccc(Cl)cc12 | 20% | 33% | -9 | 97% (active) | inactive | inactive | inactive | inactive
CC(C)COc1ccc(Cl)cc1Cc1nc(-c2nc3nc(N4CCN(C)CC4)ccc3[nH]2)cs1 | 27% | 29% | -6 | 99% (active) | inactive | inactive | inactive | inactive
CC(C)N1CCN(c2ccc(OCCCN3CCN(c4cccc(Cl)c4Cl)CC3)c(C(F)(F)F)c2)CC1 | 37% | 79% (active) | 0 | 94% (active) | inactive | inactive | inactive | inactive
O=C(Nc1ccc(Cl)cc1)Nc1ccc(-c2cccc(-c3nc4ccccc4[nH]3)c2)cc1 | 78% (active) | 69% (active) | -3 | 100% (active) | inactive | inactive | inactive | inactive
O=C(Nc1ccc(OC2CCN(Cc3ccc(F)cc3)C2)c(Cl)c1)c1ccoc1 (stereo unspecified) | 90% (active) | 13% | 2 | 90% (active) | inactive | inactive | inactive | inactive
O=C(NCCN1CCCCC1)N1CCCN(c2ncnc3cc(-c4ccccc4)sc23)CC1 | 80% (active) | 2% | -1 | 89% (active) | inactive | inactive | inactive | inactive
O=C(/C=C/c1ccccc1)N1CCOC(CCN2CCC(c3ccccc3)CC2)(c2ccc(Cl)c(Cl)c2)C1 (stereo unspecified) | 63% (active) | 4% | 2 | 89% (active) | inactive | inactive | inactive | inactive
COc1ccc(NC(=O)c2c(NC(=O)c3cccs3)sc3c2CCCC3)cc1 | 4% | 4% | 1 | 97% (active) | inactive | inactive | inactive | inactive
Cc1cccc2[nH]c(-c3cccc(-c4ccc(NC(=O)C5CCCO5)cc4)c3)nc12 (stereo unspecified) | 13% | 10% | -4 | 91% (active) | inactive | inactive | inactive | inactive
COc1ccc(C(=O)COc2cccc(/C=C/C(=O)O)c2)cc1OC | 28% | 44% | 3 | 84% (active) | inactive | inactive | inactive | inactive

SMILES | growth inhibition [1] | inhibition [2] | inhibition [3] [%] | growth inhibition [4] | outcome [5] | outcome [6] | outcome [7] | outcome [8]
CC1(C)N=C(N)N=C(N)N1OCc1nc(N)nc(Nc2ccccc2)n1 | -4% | 3% | -2 | 98% (active) | inactive | inactive | inactive | inactive
CCCn1c(=N)c(C(=O)NCCc2ccccc2)cc2c(=O)n3cccc(C)c3nc21 | 64% (active) | 8% | 2 | 100% (active) | inactive | inactive | inactive | inactive
C=CCc1cc(Cc2cnc(N)nc2N)c2ccc(C)nc2c1OC | -1% | 11% | -4 | 96% (active) | inactive | inactive | inactive | inactive
CC1CC(C)CN(CCCNc2ccc(C(=O)Nc3ccc(C(F)(F)F)cc3)cc2[N+](=O)[O-])C1 (stereo unspecified) | 99% (active) | 31% | -2 | 101% (active) | inactive | inactive | inactive | inactive
CCOC(=O)c1c(C)n(-c2ccccc2)c2ccc(OC(=O)COc3ccc(Cl)cc3Cl)cc12 | 87% (active) | 11% | 3 | 99% (active) | inactive | inactive | inactive | inactive
CC(=O)CSC(C=Cc1ccc(N(C)C)cc1)=Nc1ccccc1 | 42% | 38% | -4 | 81% (active) | inactive | inactive | inactive | inactive
CCn1c(-c2nonc2N)nc2cnc(Oc3cccc(NC(=O)c4ccc(OCCCN5CCCCC5)cc4)c3)cc21 | 12% | 38% | -4 | 90% (active) | inactive | inactive | inactive | inactive
O=C(Nc1ccc(CN2CCCCC2)cc1)c1ccc(COc2ccc([N+](=O)[O-])cc2)o1 | -3% | 12% | -1 | 86% (active) | inactive | inactive | inactive | inactive
Cc1cccnc1Nc1nc(-c2ccccn2)cs1 | 99% (active) | 60% (active) | -1 | 96% (active) | inactive | inactive | inactive | inactive
O=C(Nc1ccc(Cl)cc1)Nc1cccc(-c2cccc(-c3nc4ccc(C(F)(F)F)cc4[nH]3)c2)c1 | 97% (active) | 87% (active) | 1 | 99% (active) | inactive | inactive | inactive | inactive
Cc1[nH]c(C)c(-c2ccc(C(F)(F)F)cc2)c(=O)c1Br | 96% (active) | -5% | -8 | 98% (active) | inactive | inactive | inactive | inactive
O=C(NCCc1ccc(F)cc1)c1ccc(N2CCN(c3ccncc3)CC2)nc1 | 3% | 1% | -4 | 88% (active) | inactive | inactive | inactive | inactive
Cc1cc(Nc2ccc(O)cc2)nc2cccc(O)c12 | 28% | 22% | -6 | 99% (active) | inactive | inactive | inactive | inactive
CCCCC1(c2ccc(F)cc2)NC(=O)N(CC(=O)c2cc(C)n(Cc3ccco3)c2C)C1=O (stereo unspecified) | 28% | 6% | -3 | 82% (active) | inactive | inactive | inactive | inactive
S=C(Nc1cccc(Cl)c1)NC1CCN(c2ccnc3cc(Cl)ccc23)C1 (stereo unspecified) | 89% (active) | 16% | -3 | 100% (active) | inactive | inactive | inactive | inactive
CN1CCN(c2ccnc3ccc(NC(=O)Nc4ccc5c(c4)CCCC5=O)cc23)CC1 | 90% (active) | 8% | 4 | 101% (active) | inactive | inactive | inactive | inactive
COc1ccc2nccc([C@@H](O)CN3CCC(NC(=O)C(c4cc5ccccc5s4)N4CC(C)OC(C)C4)CC3)c2c1 (stereo partly specified) | 44% | 12% | -6 | 93% (active) | inactive | inactive | inactive | inactive
CN1CCCC(CN2CCN(Cc3cccc(-c4csc(-c5nc6ccccc6[nH]5)c4)c3)CC2)C1 (stereo unspecified) | 100% (active) | 65% (active) | -4 | 100% (active) | inactive | inactive | inactive | inactive

From PubChem BioAssay
